# RAD54 branch: RAD54 (human) branch migration inhibition. Q92698. RAD54 Holliday junction branch migration, FAM/BHQ fluorescence. inhibition, % at 10.4 µM. 360,000 compounds, 0.14% hits. AID 602329;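 active = mean normalized replicate activity at least 40 and at least half of replicates scoring 40 or more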;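 note: 0% = median of neutral control wells and 100% = median of positive control wells; inhibitors cause a drop in the FAM fluorescence signal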
# PvdQ acylase: blocks Pseudomonas aeruginosa PvdQ acylase activity. inhibition, % at 10 µM. purified PvdQ acylase, fluorescence plate reader. 340,000 compounds, 0.063% hits; in the data active = inhibition above about 30%, passing the limit was not always enough;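 note: 0% = vehicle neutral wells and 100% = reference inhibitor wells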
# N-glyco inh: N-linked glycosylation inhibition; D54 ERlucT glycosylation luciferase reporter, 24 h; percent of 100 nM tunicamycin response; reporter increase, % at 12.5 µM; 360,000 compounds, 0.23% hits; AID 588692;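 active = mean luciferase reporter signal, scaled so untreated is 0 and the glycosylation-blocking control 100, at or above a set limit in every replicate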;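 note: luciferase carries N-glycosylation sites so blocking glycosylation raises the light; 0% = median of neutral control wells and 100% = median of 100 nM tunicamycin wells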
# RAD52 inh: RAD52 (human) annealing inhibition | recombinant RAD52 DNA annealing, FRET fluorescence | inhibition, % at 18.7 µM | 360,000 compounds, 0.46% hits | AID 651710;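 active = every replicate showing at least 50% inhibition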
# Target sequence (P43351 whole entry, looked up): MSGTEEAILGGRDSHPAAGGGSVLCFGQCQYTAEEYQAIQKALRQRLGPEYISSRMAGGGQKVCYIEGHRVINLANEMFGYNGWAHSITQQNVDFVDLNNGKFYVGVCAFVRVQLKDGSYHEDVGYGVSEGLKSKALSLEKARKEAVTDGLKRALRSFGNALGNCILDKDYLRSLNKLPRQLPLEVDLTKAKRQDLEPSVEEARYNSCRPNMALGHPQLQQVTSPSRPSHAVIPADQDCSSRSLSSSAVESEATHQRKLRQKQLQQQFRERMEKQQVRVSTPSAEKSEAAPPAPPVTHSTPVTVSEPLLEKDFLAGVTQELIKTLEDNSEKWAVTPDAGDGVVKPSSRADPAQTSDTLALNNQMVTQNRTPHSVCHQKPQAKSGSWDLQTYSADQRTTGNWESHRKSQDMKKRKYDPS
# dFosB act-1: mouse delta FosB homodimer activation; AID 493131; purified delta FosB, TAMRA-CDK5 oligo fluorescence polarization; percent of positive-control signal above neutral wells; P13346; 340,000 compounds, 0.99% hits; activation, % at 25 µM;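 active = mean activation above about 17%, with every replicate also reaching it, limit read from the data, passing the limit was not always enough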
# CFTR F508del cor: CFTR F508del correction in bronchial cells. CFBE cells, YFP halide quenching; stimulated with forskolin plus potentiator P3; % fluorescence drop versus neutral controls. activity (quench increase), % at 7.58 µM. 350,000 compounds, 0.36% hits;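 active = mean added fluorescence quench of at least 8% versus neutral control, with both replicates also reaching 8%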;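 note: cells transiently co-express mutant CFTR-F508del with the halide-sensitive YFP; corrector assay measuring rescue of mutant channel to the surface after 24 h compound exposure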
# dFosB act-2: activators of mouse delta FosB homodimer DNA binding; AID 588690; purified delta FosB, TAMRA-CDK5 oligo fluorescence polarization; normalised: neutral wells 0, positive control 100; activation, % at 24.9 µM; shares compounds with dFosB act-1; 2,400 tested, under 10 active;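 active = highest replicate activation at or above 34% and every replicate reaching that threshold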;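 note: higher polarization means more probe DNA bound by delta FosB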
# Numbers without * were called inactive; . = no result shown. Shown are actives, neighbours in structure and some others; about 1.5% of the full set was active somewhere.
SMILES,RAD54 branch,PvdQ acylase,N-glyco inh,RAD52 inh,dFosB act-1,CFTR F508del cor,dFosB act-2
C[C@H]1CCCCO[C@@H](CN(C)C(=O)NC2CCCCC2)[C@@H](C)CN([C@@H](C)CO)C(=O)c2cc(NS(=O)(=O)c3cn(C)cn3)ccc2O1,0.7,.,.,-2.4,.,2.7,.
Cc1noc(C)c1S(=O)(=O)Nc1ccc2c(c1)C(=O)N([C@@H](C)CO)C[C@@H](C)[C@@H](CN(C)S(=O)(=O)c1ccc(F)cc1)OCCCC[C@@H](C)O2,-5.4,.,.,41.6,.,2.7,.
CCOC(=O)N1CCN(S(=O)(=O)c2ccc(C(=O)N(CCCN(C)C)c3nc4ccc(CC)cc4s3)cc2)CC1,-0.9,-5.3,-2.8,7.8,32.2*,0.4,1.5
Cc1cccc(C)c1NC(=O)COC(=O)c1cc(=O)[nH]c2ccccc12,3.0,-5.1,0.0,-14.5,42.5*,0.1,2.7
C[C@H]1CN([C@@H](C)CO)C(=O)Cc2cc(NC(=O)Cn3cnnn3)ccc2O[C@H]1CN(C)CC1CCCCC1,-1.3,.,.,-4.6,.,1.3,.
C/C(=N\Nc1nc2ccccc2[nH]1)c1ccc([N+](=O)[O-])cc1,-3.7,-3.1,-2.1,-13.0,20.5*,-2.4,1.9
CO[C@H]1CN(C)C(=O)c2cc(NS(=O)(=O)c3ccc(C)cc3)ccc2OC[C@H](C)N(C)C[C@@H]1C,-9.9,.,.,2.2,.,-1.3,.
NS(=O)(=O)c1ccc(NC(=O)c2cccc(N3C(=O)c4ccccc4C3=O)c2)cc1,-6.7,-9.8,-0.1,-15.5,111.3*,-1.1,5.4
Cc1ccc(S(=O)(=O)N(C)C[C@@H]2Oc3ccc(NC(=O)Cc4ccccc4)cc3CC(=O)N([C@@H](C)CO)C[C@H]2C)cc1,3.8,.,.,8.8,.,0.0,.
COc1cc(NC(=O)c2cc(-c3cccnc3)nc3ccc(Br)cc23)cc(OC)c1,-0.4,-30.1,0.8,-43.0,63.1*,-3.0,1.0
O=C(COc1ncnc2ccc(Br)cc12)NCc1ccco1,-4.5,-12.3,2.5,-7.4,22.4*,2.7,-6.5
Cc1ccccc1S(=O)(=O)N[C@H]1CC[C@@H](CCn2cc(-c3ccc(F)cc3)nn2)O[C@@H]1CO,-3.8,.,.,9.7,.,-0.7,.
Cc1cn(-c2cc(C(=O)Nc3ccc(C)c(NC(=O)N4CCNC4=O)c3)cc(C(F)(F)F)c2)cn1,-8.2,-16.6,-3.8,-17.0,55.6*,4.8,-2.2
COc1cccc(S(=O)(=O)N[C@H]2CC[C@H](CCNC(=O)Cc3ccncc3)O[C@@H]2CO)c1,-9.8,.,.,-29.2,.,0.9,.
COc1ccc(OCC(=O)Nc2nc3ccc(NC(C)=O)cc3s2)cc1,.,-4.3,0.5,-6.4,22.9*,1.1,7.8
O=C(N=c1ccn(-c2nc3ccccc3nc2NS(=O)(=O)c2ccc(Cl)cc2)cc1)c1cccs1,.,-11.9,-0.1,-73.9,31.4*,-1.3,3.0
COc1ccc(N(CC(=O)N2CCN(c3ccc(Cl)cc3)CC2)S(=O)(=O)c2c(C)n[nH]c2C)cc1,4.4,8.7,0.7,-2.4,77.2*,-0.3,0.3
C[C@H](CO)N1C[C@H](C)[C@@H](CN(C)C(=O)Oc2ccccc2)OCc2ccccc2-c2ccccc2C1=O,-6.1,.,.,16.1,.,0.9,.
CCN1CCN(Cc2ccc(NC(=O)c3ccc(C)c(NC(=O)N4CCNC4=O)c3)cc2C(F)(F)F)CC1,-6.6,-8.8,-6.1,-1.1,-34.0,-1.9,.
CC(C)C(=O)N1CCN(CCN2C(=O)c3cccc4cccc(c34)C2=O)CC1,15.0,-16.8,2.5,10.6,10.7,6.3,.
O=C(c1ccc(F)cc1)N1CC(=O)N2[C@H](CO)[C@H](c3ccc(-c4ccccc4)cc3)[C@H]2C1,.,.,.,-22.1,.,-1.8,.
O=C(COc1ccc(/C=N/NC(=O)c2ccccc2O)cc1)Nc1ccc([N+](=O)[O-])cc1,3.9,-13.2,2.7,-3.0,24.4*,-1.8,-3.3
Cc1c(C#N)c2ccccc2n1CC(=O)NC(C)c1ccccc1 (stereo unspecified),.,6.5,1.0,.,-8.9,.,.
O=C(C[C@@H]1CC[C@@H]2[C@H](COC[C@H](O)CN2C(=O)C2CCOCC2)O1)NCc1ccncc1,-3.6,.,.,-14.0,.,0.2,.
COc1ccc(NC(=O)NNC(=O)COc2ccc3cc(Br)ccc3c2)cc1OC,5.7,-9.8,4.8,-1.5,143.6*,2.7,5.6

# Assay outcomes deposited in PubChem by Broad Institute.
